This is an account of results in the supplement of paper PMC10498489.

Hit rate of the full screen: of about 2,300 compounds, about 330 (14%) showed activity. The list is a sample of the results. A number with no mark means an inactive call.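 The calls were made as follows: active = median modified Z-score above 1.96; inactive = 1.96 or below.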

The test system of the assay is HepG2 Srxn1-GFP reporter cells (+30 nM CDDO-Me). The assay can be described thus: Srxn1-GFP intensity median modified Z-score relative to plate median; higher = stronger NRF2 / oxidative stress reporter activation, active = hit call of the paper. The settings on record: 10 µM; exposure time: 24h. In short, it runs like this: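 In 96-well plates holding 20,000 HepG2 Srxn1-GFP BAC reporter cells per well, compound at 10 μM and an NRF2 activator at 30 nM were added together for 24 h, with DMSO at ≤0.1%, across three replicate plates. After fixation in formaldehyde and Hoechst staining, confocal images were analysed cell by cell for cytoplasmic GFP, and images containing under 100 cells were excluded. Values are replicate medians of the per-plate modified Z-score of GFP intensity, scaled by 1.4826 × median absolute deviation.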
For the molecule `CC(C)=CCc1c(O)cc2oc(C)cc(=O)c2c1O` [euspeclibcmpd1412], the “Srxn1-GFP intensity median modified Z-score” value was 1.94. Turning to `CC1=CC(=O)c2ccccc2C1=O` [euspeclibcmpd446], the “Srxn1-GFP intensity median modified Z-score” value was 5.02 (active). As for `CC1=C(/C=C/C(C)=C/C=C/C(C)=C/C=C/C=C(C)/C=C/C=C(C)/C=C/C2=C(C)C(=O)CCC2(C)C)C(C)(C)CCC1=O` [euspeclibcmpd1669], the figure is -0.405; as for `CCCC(NC(C)C(=O)N1C(C(=O)O)C[C@@H]2CCCC[C@@H]21)C(=O)OCC` (some centres not stated) [euspeclibcmpd721], -0.404; as for `Cc1cc(O)c(C)c(O)c1C(=O)O` [euspeclibcmpd2002], -0.247. For the molecule `CCCCCCOc1ccccc1C(N)=O` [euspeclibcmpd1139], the “Srxn1-GFP intensity median modified Z-score” value is 0.59. On to `NC(C(=O)C(=O)O)C(O)O` (stereo not drawn) [euspeclibcmpd1337], for which the “Srxn1-GFP intensity median modified Z-score” value was -0.207.

`COC(=O)CC1C(C)(C)C(OC(C)=O)C2C(OC(C)=O)C34OC2(O)C1(C)C3CCC1(C)C4=CC(=O)OC1c1ccoc1` (configuration not stated) [euspeclibcmpd1938]: the “Srxn1-GFP intensity median modified Z-score” value was -0.377. On to `COc1ccc(O)c(C(=O)/C=C/c2ccc(F)cc2)c1`, for which the “Srxn1-GFP intensity median modified Z-score” value is 1.36. As for `Cc1ccc2c(Br)cc(Br)c(OC(=O)c3ccccc3)c2n1` [euspeclibcmpd2181], the figure is 2.44 (active); as for `CC[C@H](CCC(C)[C@H]1CCC2C3CCC4C[C@@H](O)CC[C@]4(C)C3CC[C@@]21C)C(C)C` (some centres not stated) [euspeclibcmpd1543], -0.389; as for `C=C(C)[C@@H]1CC[C@]2(CO)CC[C@]3(C)[C@H](CCC4[C@@]5(C)CC[C@H](O)C(C)(C)C5CC[C@]43C)C12` (some centres not stated) [euspeclibcmpd1538], 10.7 (active).

For `N=c1[nH]nc(-c2cccc(Cl)c2Cl)c(=N)[nH]1` [euspeclibcmpd829], the “Srxn1-GFP intensity median modified Z-score” value was -0.0242. As for `Cc1cc(C(C)(C)CC(C)(C)C)ccc1OCCOCC[N+](C)(C)Cc1ccccc1` [euspeclibcmpd556], the figure is 24 (active). Take `COc1ccc(C(=O)O)c(O)c1OC` [euspeclibcmpd1494]: the “Srxn1-GFP intensity median modified Z-score” value is -0.416. The result for `O=C(c1ccc(OCCN2CCCCC2)cc1)c1c(-c2ccc(O)cc2)sc2cc(O)ccc12` [euspeclibcmpd831] reads -0.702. The result for `COc1cc2c(cc1OC)C1C(=O)c3ccc4c(c3O[C@@H]1CO2)C=CC(C)(C)O4` (some centres not stated) [euspeclibcmpd1734] reads 12.7 (active). The result for `CCCCCCCCCCCCCCCC(=O)O[C@@H]1[C@@H](O)[C@@H](O)[C@H]([C@H](NC(=O)C2C[C@@H](CCC)CN2C)[C@H](C)Cl)O[C@@H]1SC` (some centres not stated) [euspeclibcmpd1310] reads 0.0886.

With `COc1cc2oc3cc(OC)c(OC)c(CC=C(C)C)c3c(=O)c2c(OC)c1CC=C(C)C` [euspeclibcmpd1951], the “Srxn1-GFP intensity median modified Z-score” value is 13.2 (active). For `COC(=O)C[C@H]1C2(C)CC34OC5(C)O[C@@]6([C@H](OC(C)=O)C(OC(C)=O)[C@]7(C)C(C(C(=O)C(C)C)C(=O)O[C@H]7c7ccoc7)[C@@]6(O5)[C@H](OC(C)=O)[C@@]3(O)C2OC(=O)C(C)C)[C@]14C` (some centres not stated) [euspeclibcmpd1593], the “Srxn1-GFP intensity median modified Z-score” value was 0.648. The result for `C=C1CC2C3=CC(C)=C4CC(=O)CC[C@]4(C)C3CC[C@]2(C)[C@@]1(OC(C)=O)C(C)=O` (stereo partly drawn) [euspeclibcmpd860] reads 1.04; that for `CC(=O)O[C@@H]1CC2C(C)(C)C(=O)CC[C@]2(C)C2CC[C@@]3(C)[C@H](c4ccoc4)OC(=O)C4OC43[C@@]21C` (some centres not stated) [euspeclibcmpd1587], 32.1 (active). The result for `CON=C(C(=O)NC1C(=O)N2C(C(=O)O)=C(CSc3nnnn3C)CSC12)c1csc(=N)[nH]1` (configuration not stated) [euspeclibcmpd505] reads -0.115; that for `OC[C@H](O)[C@@H](O)CO` [euspeclibcmpd2221], -0.0632.

Regarding `Oc1cccc2cc3cccc(O)c3c(O)c12` [euspeclibcmpd25], the “Srxn1-GFP intensity median modified Z-score” value was -0.419. The result for `CCCC(C(=O)OCCN(CC)CC)(c1ccccc1)c1ccccc1` [euspeclibcmpd434] reads -0.794; that for `CC(CN(C)C)CN1c2ccccc2Sc2ccccc21` (stereo not drawn) [euspeclibcmpd308], -0.246. The result for `COc1ccc2c(=O)ccoc2c1` [euspeclibcmpd1397] reads 0.575; that for `C[C@]12CCC3c4ccc(O)cc4CCC3C1CCC2=O` (some centres not stated) [euspeclibcmpd118], -0.384. Turning to `O=c1c(O)cc(C2Oc3cc(O)cc(O)c3C[C@H]2O)cc2c(C3Oc4cc(O)cc(O)c4C[C@@H]3O)cc(O)c(O)c12` (some centres not stated) [euspeclibcmpd1420], the “Srxn1-GFP intensity median modified Z-score” value is -0.548.

As for `Cc1cc(C(=O)NCCCn2cncn2)no1`, the “Srxn1-GFP intensity median modified Z-score” value is 1.31. As for `COC(=O)N=c1[nH]c2ccc(Sc3ccccc3)cc2[nH]1` [euspeclibcmpd371], the figure is 2.82 (active).

As for `C[C@@H]1CC[C@@]2(OC1)O[C@H]1CC3C4CC[C@H]5C[C@@H](O)CC[C@]5(C)C4CC[C@]3(C)[C@H]1[C@@H]2C` (some centres not stated) [euspeclibcmpd2432], the “Srxn1-GFP intensity median modified Z-score” value is -0.319. The result for `C1CNCCN1` [euspeclibcmpd2044] reads 5.44 (active); that for `COC(=O)C[C@H]1C(C)(C)[C@@H](OC(C)=O)C2CC3C4CC(=O)O[C@@H](c5ccoc5)[C@]4(C)CCC3[C@@]1(C)C2=O` (stereo partly drawn) [euspeclibcmpd1596], 1.31. As for `O=C(O)C1CC([C@H]2CCCCN2)CN2CCCCC12` (some centres not stated) [euspeclibcmpd1560], the figure is 0.315; as for `CC(C)CCCC(C)C1CCC2C3CC[C@H]4C[C@H](O)CC[C@]4(C)C3CC[C@]12C` (some centres not stated) [euspeclibcmpd2260], -0.325. `CC1OC(O[C@H]2/C=C/C=C/C=C/C=C/C=C/C=C/C=C/[C@H](C)[C@@H](O)[C@@H](C)[C@H](C)OC(=O)CC(O)CC(O)CCC(O)C(O)CC(O)C[C@]3(O)C[C@H](O)C(C(=O)O)C(C2)O3)C(O)[C@H](N)C1O` (some centres not stated) [euspeclibcmpd24]: the “Srxn1-GFP intensity median modified Z-score” value was 1.97 (active). The result for `CC(CCC(=O)O)[C@H]1CCC2C3C(=O)C[C@@H]4CC(=O)CC[C@]4(C)C3CC(=O)[C@@]21C` (some centres not stated) [euspeclibcmpd357] reads 0.217; that for `CC1(C)SC2C(NC(=O)C(C(=O)O)c3ccsc3)C(=O)N2C1C(=O)O` (stereo not drawn) [euspeclibcmpd2129], -0.127; that for `CC(C)=CCC/C(C)=C/CC/C(C)=C/CO` [euspeclibcmpd2192], 1.35. As for `O=S(=O)(O)c1cc(I)c(O)c2ncccc12` [euspeclibcmpd2311], the figure is -0.435. `N=c1[nH]c(=O)c2ncn(CCC(CO)CO)c2[nH]1` [euspeclibcmpd464]: the “Srxn1-GFP intensity median modified Z-score” value is 0.273. As for `COc1ccccc1N1CCN(CCCNc2cc(=O)n(C)c(=O)n2C)CC1` [euspeclibcmpd1121], the figure is -0.334; as for `CCCCCCOC(=O)N=C(N)c1ccc(NCc2nc3cc(C(=O)N(CCC(=O)OCC)c4ccccn4)ccc3n2C)cc1` [euspeclibcmpd2169], 0.57.

For `CCCC1O[C@@H]2CC3C4CC=C5CC(=O)C=CC5(C)C4[C@@H](O)CC3(C)[C@]2(C(=O)CO)O1` (stereo partly drawn) [euspeclibcmpd352], the “Srxn1-GFP intensity median modified Z-score” value was -0.649. Take `CCCCOC(=O)c1ccc(O)cc1` [euspeclibcmpd905]: the “Srxn1-GFP intensity median modified Z-score” value is 0.67.

On to `CON=C(C(=O)NC1C(=O)N2C(C(=O)O)=C(CSC(=O)c3ccco3)CSC12)c1csc(=N)[nH]1` (configuration not stated) [euspeclibcmpd692], for which the “Srxn1-GFP intensity median modified Z-score” value is -0.296. As to `CCOc1cc2c(cc1/C=C/C(=O)N(C)C(C)c1ccc(-n3cncn3)cc1)OC(C)C2` (configuration not stated), the “Srxn1-GFP intensity median modified Z-score” value is 0.413. On to `CC(=O)O[C@]1(C(C)=O)CCC2C3=CC(C)=C4CC(=O)CCC4(C)C3CCC21C` (stereo partly drawn) [euspeclibcmpd180], for which the “Srxn1-GFP intensity median modified Z-score” value was 0.562. In the case of `COc1ccc2c(c1)OCC(Cc1ccc(OC)c(OC(C)=O)c1)C2=O` (configuration not stated) [euspeclibcmpd1962], the “Srxn1-GFP intensity median modified Z-score” value was 1.39. The result for `C[C@@H]1O[C@@H](O[C@H]2[C@@H](Oc3cc(O)c4c(c3)O[C@H](c3ccc(O)cc3)CC4=O)O[C@H](CO)[C@@H](O)[C@@H]2O)[C@H](O)[C@H](O)[C@H]1O` [euspeclibcmpd1504] reads -0.249; that for `CC(=O)O[C@H]1C[C@@H](OC(C)=O)C(C)(C)C2C[C@@H](O)[C@]3(C)C(CC[C@@]4(C)[C@H](c5ccoc5)OC(=O)C5O[C@]543)[C@]21C` (some centres not stated) [euspeclibcmpd1544], 0.39; that for `Cc1cccc(N=c2cc[nH]cc2S(=O)(=O)NC(=O)NC(C)C)c1` [euspeclibcmpd2184], 0. The result for `Cn1c(=O)c2c(ncn2CC2OCCO2)n(C)c1=O` [euspeclibcmpd483] reads -0.13; that for `CNS(=O)(=O)Cc1ccc2[nH]cc(CCN(C)C)c2c1` [euspeclibcmpd759], -0.145. The result for `Cc1c(NC(=O)CCc2cccnc2)c(=O)n(-c2ccccc2)n1C` reads 1.03; that for `COc1ccccc1-c1cc(=O)c2c(OC)cccc2o1` [euspeclibcmpd2107], 2.2 (active); that for `O=C(O)CS` [euspeclibcmpd2222], -0.181. Consider `CC(C)n1c(C=CC(O)CC(O)CC(=O)O)c(-c2ccc(F)cc2)c2ccccc21` (configuration not stated) [euspeclibcmpd1968], for which the “Srxn1-GFP intensity median modified Z-score” value was 3.35 (active).

Consider `OC(COC(c1ccccc1)c1ccccc1)CN1CCN(/C=C/Cc2ccccc2)CC1` (configuration not stated), for which the “Srxn1-GFP intensity median modified Z-score” value is 0.401. As for `NC(C(=O)C(O)C(O)CO)C(O)O` (configuration not stated) [euspeclibcmpd1661], the figure is -0.409.

For the molecule `CCCSc1ccc2[nH]c(=NC(=O)OC)[nH]c2c1` [euspeclibcmpd630], the “Srxn1-GFP intensity median modified Z-score” value is 3.71 (active). The result for `CS(C)(=O)=O` [euspeclibcmpd1496] reads 20.2 (active). In the case of `Oc1ccc2c(c1)OC[C@]1(O)C=c3cc(O)c(O)cc3=C21` [euspeclibcmpd1461], the “Srxn1-GFP intensity median modified Z-score” value was -0.856. In the case of `CNCCCN1c2ccccc2Sc2ccccc21`, the “Srxn1-GFP intensity median modified Z-score” value is 2.13 (active). As for `COc1ccc(/C=C2/COc3ccc(Br)cc3C2=O)cc1O`, the figure is 1.17.
